Broadly, the AC50 is the midpoint of the concentration-response curve, whichever way the signal moves.

The nature of experiment [1]: ATG_PBREM_CIS: Attagene CIS-FACTORIAL HepG2 Assay for human Phenobarbital-responsive Enhancer Module (PBREM) (AID 2282955). Particulars: HepG2 PBREM cis-reporter, Attagene multiplexed transcription; actives raise or lower the signal. In short, it runs like this:
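Fluorescence of labelled reporter cDNA fragments, resolved by capillary electrophoresis, gives mRNA induction in transfected HepG2 cells treated for 24 h; DMSO serves as negative control and baseline.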

Experiment [2] has as its target Paired box protein Pax-6 (Homo sapiens) (UniProt P26367). The experiment is described as follows: ATG_Pax6_CIS: Attagene CIS-FACTORIAL HepG2 Assay for human Paired Box 6 (PAX6) (AID 2282956). The following applies: HepG2 CIS-FACTORIAL PAX6 reporter transcription, RNA readout; actives raise or lower the signal. In short, it runs like this: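 Multiplexed cis-reporter HepG2 system; 24 h treatment; reporter mRNA read by RT-PCR/CE fluorescence; bidirectional fit vs DMSO.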

A short description of experiment [3]: ATG_PXRE_CIS: Attagene CIS-FACTORIAL HepG2 Assay for human Pregnane X Receptor Element (PXRE) (AID 2282957). Particulars: HepG2 Attagene CIS-FACTORIAL PXRE reporter, mRNA; actives raise or lower the signal. In short, it runs like this:
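Multiplexed cis-reporter assay in transiently transfected human HepG2 cells; 24 h chemical exposure. Reporter transcripts quantified by RT-PCR with fluorescent labeling and capillary electrophoresis.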

Experiment [4] is described as follows: ATG_PPRE_CIS: Attagene CIS-FACTORIAL HepG2 Assay for human Peroxisome Proliferator-activated Response Element (PPRE) (AID 2282958). The following applies: HepG2 PPRE cis-element reporter, Attagene transcription factor profiling; actives raise or lower the signal. In short, it runs like this: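 Cells are first transfected transiently with the multiplexed reporter library, then dosed for 24 h. Total RNA is reverse-transcribed, amplified, fluorescently end-labeled and HpaI-cut before capillary electrophoresis; activity is fitted bidirectionally against DMSO controls.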

Experiment [5] can be described thus: ATG_RORE_CIS: Attagene CIS-FACTORIAL HepG2 Assay for human RAR-related Orphan Receptor Element (RORE) (AID 2282959). The following applies: HepG2 Attagene cis-factorial RORE reporter, mRNA; actives raise or lower the signal. In short, it runs like this:
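Cells were HepG2 carrying transfected cis-regulated reporter constructs, dosed for 24 hours. Total RNA was reverse-transcribed and reporter cDNA amplified, fluorescently labeled and sized by capillary electrophoresis. Activity was fitted bidirectionally relative to DMSO.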

Experiment [6] has as its target Transcription factor Sp1 (Homo sapiens) (UniProt P08047). As to the kind of experiment: ATG_Sp1_CIS: Attagene CIS-FACTORIAL HepG2 Assay for human Specificity Protein 1 (Sp1) (AID 2282961). The following applies: HepG2 Sp1 cis-reporter transcription, actives raise or lower the signal. In short, it runs like this:
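Endogenous Sp1 activity was gauged in human liver HepG2 cells bearing transfected reporter units under a cis-regulating promoter. After 24 h dosing, reporter mRNA was quantified by RT-PCR with capillary electrophoresis, and activity fitted bidirectionally versus DMSO.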

Experiment [7] can be described thus: ATG_SREBP_CIS: Attagene CIS-FACTORIAL HepG2 Assay for human Sterol Regulatory Element Binding (SREBP) (AID 2282962). Particulars: HepG2 Attagene cis-factorial SREBP reporter, mRNA; actives raise or lower the signal. In short, it runs like this:
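mRNA induction of transfected cis-promoter reporters in HepG2 cells, 24 h post-dose. Detection: RT-PCR with 6-FAM-labelled products, HpaI digest, capillary electrophoresis. DMSO served as negative control and baseline.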

The target of experiment [8] is Signal transducer and activator of transcription 3 (Homo sapiens) (UniProt P40763). The experiment is described as follows: ATG_STAT3_CIS: Attagene CIS-FACTORIAL HepG2 Assay for human Signal Transducer and Activator of Transcription 3 (STAT3) (AID 2282963). Particulars: HepG2, Attagene cis-factorial STAT3 reporter transcription; actives raise or lower the signal. In short, it runs like this: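 HepG2 cells transiently transfected with multiple cis-element-driven reporter units report endogenous transcription factor activity. After 24 h compound exposure, reporter mRNA is measured by RT-PCR, 6-FAM labelling, HpaI digestion and capillary electrophoresis. Fitted bidirectionally versus DMSO.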

The nature of experiment [9]: ATG_TA_CIS: Attagene CIS-FACTORIAL HepG2 Assay for human TA Basal Promoter (AID 2282964). The following applies: HepG2 Attagene CIS-factorial TA basal promoter reporter; actives raise or lower the signal. In short, it runs like this:
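Background internal-marker endpoint from a 52-component HepG2 cis-reporter panel. Cells treated 24 h; reporter transcripts quantified via RT-PCR and CE fluorescence against DMSO baseline.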

Experiment [10] in a line: ATG_TCF_b_cat_CIS: Attagene CIS-FACTORIAL HepG2 Assay for human T-Cell-Factor with beta-catenin (TCF/b-cat) (AID 2282965). The following applies: HepG2 TCF/beta-catenin cis-reporter transcription, actives raise or lower the signal. In short, it runs like this:
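Cells of the HepG2 line carry transiently transfected reporter units whose promoters respond to endogenous factors. Twenty-four hours post-dosing, reporter mRNA induction is measured by fluorescent RT-PCR and capillary electrophoresis, with DMSO as baseline.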

A short description of experiment [11]: ATG_TAL_CIS: Attagene CIS-FACTORIAL HepG2 Assay for human TAL Basal Promoter (AID 2282966).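 Further: background control endpoint measuring basal TAL promoter reporter mRNA not a specific factor.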 Particulars: HepG2 Attagene cis-factorial TAL promoter reporter; actives raise or lower the signal. In short, it runs like this:
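Steps: transfect HepG2 with multiple reporter transcription units; dose 24 h; isolate RNA, reverse-transcribe, PCR-amplify, label with 6-FAM, digest with HpaI; resolve by capillary electrophoresis. Bidirectional fitting against DMSO baseline.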

The nature of experiment [12]: ATG_TGFb_CIS: Attagene CIS-FACTORIAL HepG2 Assay for human Transforming Growth Factor (TGF) (AID 2282967). The following applies: HepG2 Attagene CIS TGFb reporter, mRNA transcription; actives raise or lower the signal. In short, it runs like this:
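Liver HepG2 line, cis-factorial reporter panel, 24 h dosing. Quantitation: RT-PCR products labeled with 6-FAM, cut with HpaI, resolved by capillary electrophoresis; DMSO-referenced bidirectional analysis.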

A short description of experiment [13]: ATG_VDRE_CIS: Attagene CIS-FACTORIAL HepG2 Assay for human Vitamin D Receptor Element (VDRE) (AID 2282968). The following applies: HepG2 VDRE cis-reporter transcription, actives raise or lower the signal. In short, it runs like this:
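Transiently transfected HepG2 cells carrying cis-regulated reporter transcription units were exposed for 24 h. Reporter mRNA was measured by RT-PCR with fluorescent labelling and capillary electrophoresis, and fitted in both directions against DMSO.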

In experiment [14] the target is Nuclear receptor subfamily 1 group I member 3 (Homo sapiens) (UniProt Q14994). The experiment is described as follows: ATG_CAR_TRANS: Attagene TRANS-FACTORIAL HepG2 Assay for human Constitutive Androstane Receptor (CAR) (AID 2282969; active means hit-call score of the fitted dose curve at least 0.9, where 1 is the maximum;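 further: activators raise reporter mRNA above DMSO so AC50 marks induction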). The following applies: HepG2 Attagene TRANS-FACTORIAL CAR reporter. In short, it runs like this: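 HepG2 cells transiently transfected with GAL4-UAS reporter units; TRANS format reads activity of exogenous chimeric NR-Gal4 protein. After 24 h dosing, reporter mRNA quantified by RT-PCR, 6-FAM labelling and capillary electrophoresis; gain of signal fitted against DMSO.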

In experiment [15] the target is Estrogen receptor (Homo sapiens) (UniProt P03372). The experiment is described as follows: ATG_ERa_TRANS: Attagene TRANS-FACTORIAL HepG2 Assay for human Estrogen Receptor alpha (ERa) (AID 2282970; active means hit-call score of the fitted dose curve at least 0.9, where 1 is the maximum). The following applies: HepG2 Attagene TRANS ERa GAL4 reporter, mRNA. In short, it runs like this: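 Multiplexed cell-based reporter format in HepG2: chimeric ERa-Gal4 protein drives GAL4-UAS reporter transcription. Fluorescent reporter mRNA quantified by capillary electrophoresis 24 hours after dosing; endpoint fitted as signal gain against DMSO.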

Experiment [16] addresses Steroid hormone receptor ERR1 (Homo sapiens) (UniProt P11474). As to the kind of experiment: ATG_ERRa_TRANS: Attagene TRANS-FACTORIAL HepG2 Assay for human Estrogen-Related Receptor alpha (ERRa) (AID 2282971; active means hit-call score of the fitted dose curve at least 0.9, where 1 is the maximum). Particulars: HepG2 Attagene TRANS reporter, ERRa transactivation. In short, it runs like this: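 Signal gain relative to DMSO for an ERRa-Gal4 chimeric receptor, read as reporter mRNA by RT-PCR/capillary electrophoresis. Human HepG2 liver cells, transient multiplex reporter transfection, 24 h chemical exposure.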

The target of experiment [17] is X-box-binding protein 1 (Homo sapiens) (UniProt P17861). The experiment is described as follows: ATG_Xbp1_CIS: Attagene CIS-FACTORIAL HepG2 Assay for human X-box Binding Protein 1 (XBP1) (AID 2282972). The following applies: HepG2 XBP1 cis-element reporter, Attagene multiplex; actives raise or lower the signal. In short, it runs like this: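 Fluorescence-labelled cDNA fragments from reporter transcripts, separated by capillary electrophoresis, give the signal. Source: HepG2 cells transfected with promoter-driven reporter units, harvested 24 h post-dose. DMSO served as reference for bidirectional curve fitting.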

The target of experiment [18] is Androgen receptor (Homo sapiens) (UniProt P10275). The experiment is described as follows: ATG_AR_TRANS: Attagene TRANS-FACTORIAL HepG2 Assay for human Androgen Receptor (AR) (AID 2282973; active means hit-call score of the fitted dose curve at least 0.9, where 1 is the maximum). Particulars: HepG2 Attagene TRANS-FACTORIAL AR reporter transcription. In short, it runs like this: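 Chimeric nuclear receptor–Gal4 activity was assessed in human HepG2 hepatocytes after 24 h chemical dosing. Induced reporter mRNA was detected via labelled RT-PCR fragments on capillary electrophoresis, and gain of signal was analysed against DMSO.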

Experiment [19] in a line: ATG_M_19_TRANS: Attagene TRANS-FACTORIAL HepG2 Assay for M19 Transcription Factor (Internal Marker) (AID 2282974; active means hit-call score of the fitted dose curve at least 0.9, where 1 is the maximum). Particulars: HepG2 Attagene TRANS-FACTORIAL M19 internal marker reporter. In short, it runs like this: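 Cells: human HepG2, transiently transfected with multiplexed reporter transcription units. Exposure: 24 h. Detection: RT-PCR of reporter mRNA with capillary electrophoresis. Analysis: gain-of-signal vs DMSO.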

Experiment [20] is described as follows: ATG_Sox_CIS: Attagene CIS-FACTORIAL HepG2 Assay for human SRY-box transcription factor (SOX) (AID 2282960). The following applies: HepG2 Attagene cis-factorial SOX reporter, mRNA; actives raise or lower the signal. In short, it runs like this: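 Transient MRTU transfection of HepG2; 24 h compound incubation; TriZol RNA, oligo(dT) RT, PCR, 6-FAM primer extension, HpaI cut, CE. Bidirectional fit, DMSO = baseline.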

Several values for one entry are separate records, joined by “and”; a condition that tells them apart may be missing. Equal entries are not always repeated. Records with an inconclusive call do not appear. Activity calls are given as the source filed them. How the source made its calls, unless noted: active means hit-call score of the fitted dose curve at least 0.9, where 1 is the maximum; inactive means score below 0.9.

Sequence of Estrogen receptor (Homo sapiens) (P03372 whole entry, looked up, the tested form may be a part): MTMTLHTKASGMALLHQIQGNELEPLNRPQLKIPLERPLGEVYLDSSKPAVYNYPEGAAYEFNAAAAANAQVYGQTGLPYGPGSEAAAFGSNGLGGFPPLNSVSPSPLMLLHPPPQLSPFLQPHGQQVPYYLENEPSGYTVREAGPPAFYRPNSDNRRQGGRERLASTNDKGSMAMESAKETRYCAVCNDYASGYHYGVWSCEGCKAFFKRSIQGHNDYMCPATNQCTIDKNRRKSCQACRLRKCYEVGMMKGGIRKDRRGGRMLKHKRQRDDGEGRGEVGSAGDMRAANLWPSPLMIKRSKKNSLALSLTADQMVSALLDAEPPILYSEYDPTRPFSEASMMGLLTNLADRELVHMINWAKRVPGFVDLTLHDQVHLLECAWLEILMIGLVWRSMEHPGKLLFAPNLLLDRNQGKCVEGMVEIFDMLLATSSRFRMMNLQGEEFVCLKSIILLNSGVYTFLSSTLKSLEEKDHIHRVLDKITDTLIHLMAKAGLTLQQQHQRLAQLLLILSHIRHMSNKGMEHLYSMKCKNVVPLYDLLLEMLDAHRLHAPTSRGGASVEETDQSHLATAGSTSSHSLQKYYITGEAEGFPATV
Sequence of Paired box protein Pax-6 (Homo sapiens) (P26367 whole entry, looked up): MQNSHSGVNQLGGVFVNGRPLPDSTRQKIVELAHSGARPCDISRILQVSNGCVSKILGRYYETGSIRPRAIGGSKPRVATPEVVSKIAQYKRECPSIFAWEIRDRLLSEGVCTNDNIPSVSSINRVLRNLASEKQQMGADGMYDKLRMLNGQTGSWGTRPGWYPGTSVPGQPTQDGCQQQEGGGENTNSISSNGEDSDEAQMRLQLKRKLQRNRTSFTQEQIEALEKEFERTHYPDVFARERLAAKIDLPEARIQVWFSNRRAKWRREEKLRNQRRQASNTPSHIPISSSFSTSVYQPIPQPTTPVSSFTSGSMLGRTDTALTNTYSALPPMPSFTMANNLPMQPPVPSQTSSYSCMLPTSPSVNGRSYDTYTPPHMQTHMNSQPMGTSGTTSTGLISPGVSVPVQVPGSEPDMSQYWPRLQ
Sequence of Androgen receptor (Homo sapiens) (P10275 whole entry, looked up, the tested form may be a part): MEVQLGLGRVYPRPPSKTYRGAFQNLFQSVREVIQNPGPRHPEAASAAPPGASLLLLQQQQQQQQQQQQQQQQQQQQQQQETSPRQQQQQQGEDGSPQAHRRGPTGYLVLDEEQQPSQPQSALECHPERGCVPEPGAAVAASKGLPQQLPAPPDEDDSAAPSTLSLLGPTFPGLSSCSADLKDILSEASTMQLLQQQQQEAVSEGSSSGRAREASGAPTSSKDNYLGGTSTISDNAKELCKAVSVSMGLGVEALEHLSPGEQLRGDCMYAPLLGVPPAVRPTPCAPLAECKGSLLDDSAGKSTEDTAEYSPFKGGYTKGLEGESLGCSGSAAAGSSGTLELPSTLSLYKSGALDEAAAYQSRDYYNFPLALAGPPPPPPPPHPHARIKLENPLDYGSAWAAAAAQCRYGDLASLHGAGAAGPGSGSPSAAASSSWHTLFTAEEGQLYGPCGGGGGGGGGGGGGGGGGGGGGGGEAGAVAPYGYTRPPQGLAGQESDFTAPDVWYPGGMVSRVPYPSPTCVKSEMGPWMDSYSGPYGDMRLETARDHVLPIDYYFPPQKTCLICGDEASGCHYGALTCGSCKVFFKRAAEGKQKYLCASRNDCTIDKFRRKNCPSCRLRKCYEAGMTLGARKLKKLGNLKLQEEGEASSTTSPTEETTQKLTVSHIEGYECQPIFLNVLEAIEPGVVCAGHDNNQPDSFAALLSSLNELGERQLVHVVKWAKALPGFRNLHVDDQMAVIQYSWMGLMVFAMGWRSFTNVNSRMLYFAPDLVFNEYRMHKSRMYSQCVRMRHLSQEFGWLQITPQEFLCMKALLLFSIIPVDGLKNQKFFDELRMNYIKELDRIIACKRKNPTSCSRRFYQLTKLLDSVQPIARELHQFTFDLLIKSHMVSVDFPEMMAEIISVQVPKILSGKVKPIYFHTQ
Sequence of Transcription factor Sp1 (Homo sapiens) (P08047 whole entry, looked up): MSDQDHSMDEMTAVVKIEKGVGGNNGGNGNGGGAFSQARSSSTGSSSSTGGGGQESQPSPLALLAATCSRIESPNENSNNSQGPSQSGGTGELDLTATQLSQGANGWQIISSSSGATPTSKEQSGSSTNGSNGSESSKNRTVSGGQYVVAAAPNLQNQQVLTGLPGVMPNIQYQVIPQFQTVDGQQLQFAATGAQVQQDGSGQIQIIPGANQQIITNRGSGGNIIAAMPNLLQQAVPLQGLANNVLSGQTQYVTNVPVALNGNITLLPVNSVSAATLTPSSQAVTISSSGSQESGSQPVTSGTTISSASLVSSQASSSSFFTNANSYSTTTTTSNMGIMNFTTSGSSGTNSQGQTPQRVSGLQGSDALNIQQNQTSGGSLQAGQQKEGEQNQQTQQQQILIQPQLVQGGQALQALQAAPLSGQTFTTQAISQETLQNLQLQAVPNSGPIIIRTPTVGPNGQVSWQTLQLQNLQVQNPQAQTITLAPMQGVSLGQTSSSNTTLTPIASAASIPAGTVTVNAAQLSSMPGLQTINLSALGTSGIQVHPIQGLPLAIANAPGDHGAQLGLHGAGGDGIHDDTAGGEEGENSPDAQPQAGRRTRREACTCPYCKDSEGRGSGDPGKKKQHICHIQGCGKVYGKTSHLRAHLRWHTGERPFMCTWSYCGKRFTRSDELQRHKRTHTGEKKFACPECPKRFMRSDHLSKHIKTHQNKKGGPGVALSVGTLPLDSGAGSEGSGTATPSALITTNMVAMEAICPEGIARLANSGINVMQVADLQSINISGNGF
Sequence of Signal transducer and activator of transcription 3 (Homo sapiens) (P40763 whole entry, looked up): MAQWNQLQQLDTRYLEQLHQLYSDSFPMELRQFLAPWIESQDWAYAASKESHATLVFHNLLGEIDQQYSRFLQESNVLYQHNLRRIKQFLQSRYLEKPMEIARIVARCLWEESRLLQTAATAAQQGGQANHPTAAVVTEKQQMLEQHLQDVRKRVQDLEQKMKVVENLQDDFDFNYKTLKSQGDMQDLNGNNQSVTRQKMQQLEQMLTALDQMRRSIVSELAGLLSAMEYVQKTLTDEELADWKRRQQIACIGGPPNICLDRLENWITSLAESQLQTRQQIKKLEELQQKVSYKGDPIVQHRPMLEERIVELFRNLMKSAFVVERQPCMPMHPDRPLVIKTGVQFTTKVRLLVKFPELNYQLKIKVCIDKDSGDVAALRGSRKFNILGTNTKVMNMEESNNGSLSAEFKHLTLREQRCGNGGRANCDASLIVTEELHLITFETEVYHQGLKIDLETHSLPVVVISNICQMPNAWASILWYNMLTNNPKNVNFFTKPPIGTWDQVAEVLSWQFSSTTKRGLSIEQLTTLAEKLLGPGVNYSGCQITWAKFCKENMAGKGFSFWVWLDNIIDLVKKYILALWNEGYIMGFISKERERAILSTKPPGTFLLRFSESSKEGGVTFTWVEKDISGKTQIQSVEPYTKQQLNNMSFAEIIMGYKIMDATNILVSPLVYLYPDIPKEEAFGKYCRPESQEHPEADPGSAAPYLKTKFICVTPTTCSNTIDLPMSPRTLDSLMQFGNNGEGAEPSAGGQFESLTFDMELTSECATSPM
Sequence of X-box-binding protein 1 (Homo sapiens) (P17861 whole entry, looked up, the tested form may be a part): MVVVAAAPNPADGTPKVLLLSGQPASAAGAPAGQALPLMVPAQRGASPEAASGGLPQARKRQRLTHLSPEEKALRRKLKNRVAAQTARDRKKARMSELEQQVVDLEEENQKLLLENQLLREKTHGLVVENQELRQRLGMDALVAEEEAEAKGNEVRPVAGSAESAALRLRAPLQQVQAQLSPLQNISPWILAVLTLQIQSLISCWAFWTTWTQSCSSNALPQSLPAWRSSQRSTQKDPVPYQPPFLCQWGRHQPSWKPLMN
Sequence of Nuclear receptor subfamily 1 group I member 3 (Homo sapiens) (Q14994 whole entry, looked up, the tested form may be a part): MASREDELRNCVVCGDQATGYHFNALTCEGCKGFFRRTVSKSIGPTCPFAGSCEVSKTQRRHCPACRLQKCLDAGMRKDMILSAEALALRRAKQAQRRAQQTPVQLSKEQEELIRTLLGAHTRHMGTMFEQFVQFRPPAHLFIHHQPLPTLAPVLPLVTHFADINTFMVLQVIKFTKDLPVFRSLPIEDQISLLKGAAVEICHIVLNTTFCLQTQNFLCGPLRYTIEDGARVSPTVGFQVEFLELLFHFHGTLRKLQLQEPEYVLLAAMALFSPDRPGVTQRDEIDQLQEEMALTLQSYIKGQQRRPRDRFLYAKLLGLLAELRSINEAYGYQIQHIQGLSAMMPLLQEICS
Sequence of Steroid hormone receptor ERR1 (Homo sapiens) (P11474 whole entry, looked up, the tested form may be a part): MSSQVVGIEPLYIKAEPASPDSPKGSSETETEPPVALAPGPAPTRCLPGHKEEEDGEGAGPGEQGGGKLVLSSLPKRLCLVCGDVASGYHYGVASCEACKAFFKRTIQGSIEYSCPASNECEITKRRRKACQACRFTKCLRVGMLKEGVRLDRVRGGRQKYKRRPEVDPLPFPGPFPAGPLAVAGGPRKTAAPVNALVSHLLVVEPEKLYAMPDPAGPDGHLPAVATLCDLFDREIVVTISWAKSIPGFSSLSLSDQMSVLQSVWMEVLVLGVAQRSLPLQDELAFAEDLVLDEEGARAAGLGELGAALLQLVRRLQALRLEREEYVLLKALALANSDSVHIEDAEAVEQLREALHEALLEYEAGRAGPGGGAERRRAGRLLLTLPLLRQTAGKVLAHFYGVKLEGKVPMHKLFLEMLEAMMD

For the compound `OCC(F)(F)OC(F)(F)C(F)(F)OC(F)(F)C(F)(F)OC(F)(F)F`, the result in [1], in [2], in experiment [3], in experiment [4], in experiment [5] and in experiment [6] was inactive. Moreover, the outcome in [7], in [8], in [9], in [10], in [11] and in experiment [12] was inactive. Moreover, the compound was called inactive in experiment [13], in experiment [14], in experiment [16], in experiment [17], in experiment [18] and in experiment [19]. The AC50 in [15] is 6.04 µM (active) and 4.34 µM (active).

In the case of `Cc1cc(C)c(C(=O)P(=O)(c2ccccc2)c2ccccc2)c(C)c1`, the result in experiment [1], in experiment [2], in experiment [4], in experiment [20], in experiment [6] and in experiment [10] was inactive. Further, the compound was called inactive in experiment [11] and in [12]. In addition, the AC50 in experiment [3] was 0.199 µM (active); in experiment [5] it was 51 µM (active); in experiment [7], 41.1 µM (active); in [8], 53.7 µM (active); in experiment [9] it was 45 µM (active); in [13] it was 0.54 µM (active). Further, the AC50 in experiment [15] is 25.5 µM (active); in experiment [17], 53.4 µM (active).

For `Oc1ccccc1Br`, the outcome in [1], in [2], in [3], in experiment [4], in experiment [5] and in experiment [20] was inactive. Moreover, the compound was classed as inactive in experiment [6], in [7], in [8], in [9], in [10] and in experiment [11]. Further, the result in experiment [12], in experiment [13] and in experiment [17] was inactive.

Take `CC(=O)c1ccc(-c2ccccc2)cc1`: the outcome in experiment [1], in [2], in experiment [4], in experiment [5], in experiment [20] and in experiment [6] was inactive. Also, the compound was classed as inactive in experiment [7], in experiment [8], in [9], in experiment [10], in [11] and in experiment [12]. Further, the outcome in [14], in experiment [17] and in experiment [18] was inactive. For the same compound, the concentration at half-maximal activity (AC50) in experiment [3] was 27.2 µM (active); in [13], 32 µM (active); in [15], 6.19 µM (active).
